# Results reported in PubChem BioAssay.
# Active and inactive are the calls of the source.
# Tests used:
# [1] = tested on: PRMT1 (protein arginine N-methyltransferase 1); experiment: small molecules binding arginine methyltransferase PRMT1 – biochemical, small-molecule microarray, 635 nm fluorescence, primary screen (AID 1088); conditions: higher = more signal;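 further: binding of Prmt1 protein to compounds spotted on small-molecule microarray slides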
# [2] = growth effects on S. cerevisiae YJM789 – YJM789 clinical isolate, OD600, 24 h, basal, primary screen (AID 1089); conditions: higher = more signal, called active from +8 up or from −8 down;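 further: growth of clinical yeast isolate S. cerevisiae YJM 789 seeded 1000 cells per well; test concentration not given here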
# [3] = S. pombe growth modifiers, basal conditions – strain 972, OD600, 24 h, no modulator, primary screen (AID 1090);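 further: basal condition with compound alone and no growth modifier present; test concentration not given here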; conditions: S. pombe 972 growth, higher = more signal, called active from +8 up or from −8 down
# [4] = budding yeast growth modifiers under rapamycin – strain BY4716, OD600, 96 h, primary screen (AID 1091); further: test concentration not given here; conditions: S. cerevisiae BY4716 + rapamycin, higher = more signal, called active from +8 up or from −8 down
# [5] = molecular target: Torsin-1A-interacting protein 2 (Homo sapiens) (UniProt Q8NFQ8); experiment: small molecules binding lysate-expressed LULL1 – cell lysate, human LULL1 lysate, 635/667 nm fluorescence, primary screen (AID 1092); conditions: small-molecule microarray, hLULL1 lysate binding, 635 nm fluorescence; higher = more signal;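 further: probe is lysate of COS7 cells overexpressing human LULL1; score merges per-feature 667 nm fluorescence with signal-to-noise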
# Sequence of Torsin-1A-interacting protein 2 (Homo sapiens) (Q8NFQ8 whole entry, looked up): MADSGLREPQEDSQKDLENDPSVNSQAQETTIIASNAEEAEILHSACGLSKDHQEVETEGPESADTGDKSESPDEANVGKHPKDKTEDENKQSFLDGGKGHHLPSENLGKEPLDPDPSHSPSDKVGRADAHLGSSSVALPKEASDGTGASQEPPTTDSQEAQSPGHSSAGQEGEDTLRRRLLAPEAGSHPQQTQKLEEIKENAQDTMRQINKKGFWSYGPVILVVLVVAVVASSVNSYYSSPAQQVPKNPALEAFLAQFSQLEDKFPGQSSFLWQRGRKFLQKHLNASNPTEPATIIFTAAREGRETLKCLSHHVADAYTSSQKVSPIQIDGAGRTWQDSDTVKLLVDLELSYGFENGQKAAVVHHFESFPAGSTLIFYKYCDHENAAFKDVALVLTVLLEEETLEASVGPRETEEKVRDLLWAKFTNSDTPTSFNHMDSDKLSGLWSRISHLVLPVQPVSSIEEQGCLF
# [6] = optical density change of DRC41 E. coli – strain DRC41, OD650, 24 h, E. coli filamentation project, primary screen (AID 1093);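 further: MC1000 strain lacking acrAB efflux and sulA so SOS filamentation is blocked; test concentration not given here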; conditions: E. coli DRC41 growth, higher = more signal, called active from +8 up or from −8 down
# [7] = probe aLefty2 binding to arrayed compounds – biochemical, biotinylated probe, 635/667 nm fluorescence, primary screen (AID 1094); conditions: small-molecule microarray, higher = more signal;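 further: score merges spot fluorescence near 667 nm with spot signal-to-noise ratio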
# [8] = tested on: Noggin (protein binding on small-molecule microarray); experiment: small molecules binding Noggin protein – biochemical, 635/667 nm fluorescence, primary screen (AID 1095); conditions: 635 nm fluorescence, higher = more signal;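 further: score merges 667 nm feature fluorescence with signal to noise over triplicate slides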
# [9] = molecular target: Neurogenic locus notch homolog protein 3 (Homo sapiens) (UniProt Q9UM47); experiment: small molecules binding NOTCH3 protein – biochemical, 635/667 nm fluorescence, primary screen (AID 1096); conditions: small-molecule microarray, 635 nm fluorescence, higher = more signal
# Sequence of Neurogenic locus notch homolog protein 3 (Homo sapiens) (Q9UM47 whole entry, looked up): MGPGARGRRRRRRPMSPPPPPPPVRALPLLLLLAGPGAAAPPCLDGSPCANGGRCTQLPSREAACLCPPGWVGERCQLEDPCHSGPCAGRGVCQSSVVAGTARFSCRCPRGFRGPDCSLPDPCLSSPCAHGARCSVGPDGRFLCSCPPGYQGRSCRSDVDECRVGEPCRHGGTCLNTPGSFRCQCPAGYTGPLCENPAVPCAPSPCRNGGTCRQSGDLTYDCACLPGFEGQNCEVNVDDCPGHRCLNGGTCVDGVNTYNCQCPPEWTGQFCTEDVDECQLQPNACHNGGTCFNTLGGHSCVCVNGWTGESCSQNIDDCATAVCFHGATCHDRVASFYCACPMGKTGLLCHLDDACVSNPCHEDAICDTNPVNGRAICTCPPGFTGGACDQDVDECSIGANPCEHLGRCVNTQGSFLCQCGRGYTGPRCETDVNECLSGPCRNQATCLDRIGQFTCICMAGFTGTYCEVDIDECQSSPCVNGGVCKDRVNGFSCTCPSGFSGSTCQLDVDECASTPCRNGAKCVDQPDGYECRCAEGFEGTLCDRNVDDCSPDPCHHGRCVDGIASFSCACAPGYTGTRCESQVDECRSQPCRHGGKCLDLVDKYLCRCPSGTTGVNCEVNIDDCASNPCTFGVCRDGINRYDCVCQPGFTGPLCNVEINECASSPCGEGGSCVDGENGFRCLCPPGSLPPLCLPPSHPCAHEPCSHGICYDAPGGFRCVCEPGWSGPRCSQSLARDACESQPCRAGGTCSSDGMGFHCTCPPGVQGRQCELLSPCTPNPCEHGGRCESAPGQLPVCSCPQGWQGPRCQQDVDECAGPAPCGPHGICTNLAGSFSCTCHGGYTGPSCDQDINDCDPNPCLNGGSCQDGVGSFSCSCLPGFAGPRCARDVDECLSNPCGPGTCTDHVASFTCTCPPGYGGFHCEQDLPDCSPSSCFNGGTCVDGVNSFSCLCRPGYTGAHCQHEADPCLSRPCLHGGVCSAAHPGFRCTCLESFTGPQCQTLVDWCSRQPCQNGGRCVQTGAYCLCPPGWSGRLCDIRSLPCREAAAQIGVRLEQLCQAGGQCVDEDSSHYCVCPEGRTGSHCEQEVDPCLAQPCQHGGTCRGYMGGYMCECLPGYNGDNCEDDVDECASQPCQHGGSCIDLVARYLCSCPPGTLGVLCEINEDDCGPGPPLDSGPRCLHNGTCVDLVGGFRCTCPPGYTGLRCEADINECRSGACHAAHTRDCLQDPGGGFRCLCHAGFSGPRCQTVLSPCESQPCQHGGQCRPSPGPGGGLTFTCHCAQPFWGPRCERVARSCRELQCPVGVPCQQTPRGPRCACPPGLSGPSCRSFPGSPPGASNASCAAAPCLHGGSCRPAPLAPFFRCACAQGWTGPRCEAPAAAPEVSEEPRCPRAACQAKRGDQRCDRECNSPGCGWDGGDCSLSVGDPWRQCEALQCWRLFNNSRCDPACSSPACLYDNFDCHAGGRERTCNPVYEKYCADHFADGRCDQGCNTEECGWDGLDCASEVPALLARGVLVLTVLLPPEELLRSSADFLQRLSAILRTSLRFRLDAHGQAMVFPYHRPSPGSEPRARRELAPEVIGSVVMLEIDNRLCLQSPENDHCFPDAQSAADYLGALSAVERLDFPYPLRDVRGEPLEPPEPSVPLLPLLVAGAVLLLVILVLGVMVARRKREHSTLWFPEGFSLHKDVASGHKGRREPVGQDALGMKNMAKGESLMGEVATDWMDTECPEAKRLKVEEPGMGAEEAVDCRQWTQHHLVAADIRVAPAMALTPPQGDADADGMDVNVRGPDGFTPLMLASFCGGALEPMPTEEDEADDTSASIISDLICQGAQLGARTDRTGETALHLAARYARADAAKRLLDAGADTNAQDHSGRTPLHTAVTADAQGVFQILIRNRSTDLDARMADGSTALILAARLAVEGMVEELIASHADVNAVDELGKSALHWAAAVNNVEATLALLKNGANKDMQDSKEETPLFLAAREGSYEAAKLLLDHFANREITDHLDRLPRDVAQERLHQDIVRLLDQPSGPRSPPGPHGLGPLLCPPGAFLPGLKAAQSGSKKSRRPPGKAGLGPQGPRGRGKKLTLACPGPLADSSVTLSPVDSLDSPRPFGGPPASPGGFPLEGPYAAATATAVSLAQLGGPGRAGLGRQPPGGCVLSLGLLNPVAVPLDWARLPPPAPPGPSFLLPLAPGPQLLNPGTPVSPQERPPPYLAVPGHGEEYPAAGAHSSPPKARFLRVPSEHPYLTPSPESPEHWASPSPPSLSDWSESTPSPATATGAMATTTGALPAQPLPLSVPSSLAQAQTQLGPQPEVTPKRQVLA
# [10] = probe aEGFR binding to arrayed compounds – biochemical, biotinylated probe, 635/667 nm fluorescence, primary screen (AID 1097); conditions: small-molecule microarray, higher = more signal;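 further: probe is a biotinylated anti-EGFR antibody binding compounds printed on slides; score combines fluorescence near 667 nm and signal to noise of each spot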
SMILES,composite z-score [1],z-score [2],z-score [3],z-score [4],composite z-score [5],z-score [6],composite z-score [7],composite z-score [8],composite z-score [9],composite z-score [10]
CCOC(=O)[C@H](Cc1ccccc1)NC(=O)CCC1CC(OC(=O)NCCc2ccc(F)cc2)CC2(CCCC(COC(=O)NCC3CCCCC3)O2)O1 (stereo not given in full),1.55,0.644 (inactive),0.432 (inactive),0.6 (inactive),2.4,0.18 (inactive),-0.106,0.53,1.07,0.0282
CCOC(=O)[C@H](CC(C)C)NC(=O)CCC1CC(OC(=O)NCCc2ccc(F)cc2)CC2(CCCC(COC(=O)NCCc3ccccc3OC)O2)O1 (stereo not given in full),1.15,0.217 (inactive),1.02 (inactive),0.471 (inactive),1.73,-0.0351 (inactive),-0.19,0.718,1.12,0.0004
CC(C)=NOC[C@@H](C)[C@H](OCc1ccccc1)C(C)C,-0.465,0.682 (inactive),-0.207 (inactive),0.752 (inactive),-0.602,0.0184 (inactive),-0.127,1.06,-1.12,-0.0656
CC(=O)OC[C@H]1O[C@H](CCON=C2[C@H]3CCn4c(=O)n(-c5ccccc5)c(=O)n4[C@H]3[C@H](O)[C@@H]3O[C@H]23)C=C[C@@H]1OC(C)=O,0.156,-0.111 (inactive),0.127 (inactive),0.49 (inactive),0.77,0.93 (inactive),-0.25,1.43,0.587,0.0488
CC(CCN1CCCCc2nc(C)c(C)cc21)=NOC[C@@H](O)COCc1ccco1,1.3,-1.35 (inactive),0.527 (inactive),-0.119 (inactive),-0.58,0.742 (inactive),-0.0042,1.21,0.876,0.592
O=C1[C@H]2[C@H]3[C@H](O)[C@H](O)CC(=NOCc4ccccc4)[C@@H]3CC[C@H]2C(=O)N1C[C@@H]1CCCO1,-0.423,-0.857 (inactive),0.767 (inactive),-0.369 (inactive),0.292,1.27 (inactive),-0.114,0.228,0.237,-0.0151
CCOC(=O)C1=NO[C@@]2(C=C(Br)C3(OCCCO3)[C@H]3O[C@H]32)C1,-0.481,0.74 (inactive),0.664 (inactive),-0.291 (inactive),0.0603,0.292 (inactive),0.105,1.42,0.91,-0.004
O=C1C[C@@H](O)[C@@H](O)[C@@H]2[C@@H]3C(=O)N(C[C@@H]4CCCO4)C(=O)[C@@H]3CC[C@@H]12,0.282,-0.217 (inactive),-0.519 (inactive),-0.404 (inactive),1.17,0.48 (inactive),-0.0708,0.658,0.472,0.091
CC(CCC(=O)OC[C@H]1O[C@H](C#Cc2ccccc2)C=C[C@@H]1Oc1ccc(C)cc1)=NO[C@H](C)c1cn([C@H](CO)Cc2ccccc2)nn1,1.05,1.62 (inactive),-0.372 (inactive),1.31 (inactive),1.05,0.171 (inactive),-0.239,0.689,0.695,-0.17
COC(=O)CC=C[C@H](C)[C@@H](OCc1cccc(Br)c1)[C@@H](C)[C@H](OC)C1CCCCC1,-0.0514,0.738 (inactive),-1.28 (inactive),0.99 (inactive),-0.412,0.276 (inactive),-0.166,0.32,-1,-0.237
COC(=O)CC=C[C@@H](C)[C@@H](C=NO[C@H](C)c1cn([C@@H]2COC[C@H]2O)nn1)NS(=O)(=O)c1ccc(C)cc1,0.274,0.412 (inactive),0.144 (inactive),-0.173 (inactive),-0.0305,0.554 (inactive),0.0428,0.492,0.223,0.0049
O=C1C[C@@H](O)[C@@H](O)[C@@H]2[C@@H]3C(=O)N(Cc4ccc5c(c4)OCO5)C(=O)[C@@H]3CC[C@H]12,0.0008,0.264 (inactive),-0.587 (inactive),-0.511 (inactive),0.443,0.378 (inactive),-0.136,0.318,0.406,0.0135
COc1ccc(O[C@@H]2[C@H](O)CO[C@H]2C=Cc2ccccc2)cc1,0.619,-2.63 (inactive),-3.17 (inactive),-0.856 (inactive),0.108,0.473 (inactive),-0.214,0.146,-0.167,-0.148
CC(C)CON=C1C[C@@H](O)[C@@H](O)[C@@H]2[C@@H]3C(=O)N(Cc4ccc5c(c4)OCO5)C(=O)[C@@H]3CC[C@H]12,1.31,0.306 (inactive),0.754 (inactive),0.329 (inactive),2.33,0.396 (inactive),-0.2,1.38,0.846,-0.0697
O=C(NN=C1C[C@@H](O)[C@@H](O)[C@@H]2[C@@H]3C(=O)N(C4CCCCC4)C(=O)[C@@H]3CC[C@@H]12)OCc1ccccc1,-0.492,0.313 (inactive),-0.452 (inactive),-0.157 (inactive),-0.181,0.572 (inactive),-0.372,-0.248,0.256,-0.0262
CCN1C(=O)[C@H]2[C@H]3[C@H](O)[C@H](O)CC(=O)[C@H]3CC[C@H]2C1=O,0.288,-0.955 (inactive),-0.38 (inactive),-0.18 (inactive),0.718,0.759 (inactive),-0.228,0.675,0.386,-0.0989
CCOC(=O)[C@H](Cc1ccccc1)NC(=O)CCC1CC(OC(=O)NCCc2ccc(F)cc2)CC2(CCCC(COC(=O)NCCCN3CCCC3=O)O2)O1 (stereo not given in full),1.37,-1.68 (inactive),-0.574 (inactive),0.674 (inactive),2,-0.806 (inactive),-0.0986,0.373,1.14,0.006
O=C1[C@H]2[C@H]3[C@H](O)[C@H](O)CC(=NOCc4ccccc4)[C@@H]3CC[C@H]2C(=O)N1c1ccc(F)cc1F,-0.755,-1.94 (inactive),-0.469 (inactive),-0.996 (inactive),0.324,-0.778 (inactive),-0.205,0.358,-0.283,-0.125
CC(C)CON=C1C[C@@H](O)[C@@H](O)[C@@H]2[C@@H]3C(=O)N(C4CCCCC4)C(=O)[C@@H]3CC[C@H]12,1.42,0.0058 (inactive),0.303 (inactive),-0.393 (inactive),1.1,0.411 (inactive),-0.0396,0.683,1.13,-0.0817
COC(=O)[C@@H]1CC[C@H](C)[C@@H](c2ccc(C)cc2)N1C(=O)c1ccc(C=NO[C@H](C)c2cn([C@H](CO)Cc3ccccc3)nn2)cc1,1.04,0.149 (inactive),0.0048 (inactive),0.619 (inactive),0.6,-0.551 (inactive),0.0943,1.19,1.05,0.119
COC(=O)[C@H](C)NC(=O)CCC1CC(OC(=O)NCc2ccc3c(c2)OCO3)CC2(CCCC(COC(=O)NCC3CCCCC3)O2)O1 (stereo not given in full),1.46,0.147 (inactive),0.803 (inactive),1.45 (inactive),2.28,-0.0678 (inactive),-0.0576,1.1,1.1,-0.0139
Cc1ccc(S(=O)(=O)N[C@@H]2COC(=O)[C@@H](C)COC(=O)CC=C[C@H]2C)cc1,-0.496,1.19 (inactive),0.227 (inactive),1.02 (inactive),-0.548,-0.266 (inactive),-0.183,0.49,0.702,-0.182
CC(=O)OC[C@H]1OC(ON=CC[C@@H]2C=C[C@H](OC(C)=O)[C@@H](COC(C)=O)O2)[C@H](OC(C)=O)[C@@H](OC(C)=O)[C@@H]1OC(C)=O (stereo not given in full),1.4,-0.763 (inactive),0.17 (inactive),-0.64 (inactive),0.828,-0.16 (inactive),0.106,0.612,0.448,0.145
COC(=O)C1=C(C)N(Cc2ccccc2)[C@]23O[C@](C(=O)OC)(C(=O)N2[C@@H]1c1ccccc1)C(C(=O)OC)=C3C(=O)OC,1.36,-1.68 (inactive),-2.66 (inactive),-1.85 (inactive),1.31,0.521 (inactive),-0.0228,0.551,1.12,0.0478
